In PubChem BioAssay AID1159580 (chemical genetic matrix, 2015):
Values joined by “and” are separate entries in the source; they are usually repeats but may differ in a detail not shown here. Equal entries are not always repeated. In all, about 5,500 compounds went through this assay and about 2,000 (36%) were called active. Inconclusive results (about 18%) are left out. Cut-off read from the data, not from the text of the source: active = normalized growth mostly below about 0.91 (no sharp cut-off); inconclusive = no clear call, values can overlap the other calls; inactive = mostly above about 0.92. The list shows a part of the results. The source holds several records for some structures; these can differ, active in one and inactive in another.

Assay: chemical genetic growth profiling, strain panel (AID 1159580);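 note: tested at 20 µM; growth read once vehicle control cultures reached saturation at 30 °C; 1 = growth at the plate median or of vehicle wells; lower values mean less growth of the strain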
Conditions: S. cerevisiae deletion strains, growth OD

Measured: normalized growth

CSc1ccc2c(c1)N(CCC1CCCCN1C)c1ccccc1S2 (stereo not given)
0.0522 (active) and 0.997 (inactive): locus YHR030C, strain SLT2, stronger effect = lower value
inactive: locus YAL021C, strain ccr4, stronger effect = lower value 0.939 | locus YAL030W, strain snc1, stronger effect = lower value 0.985 | locus YAL040C, strain CLN3, stronger effect = lower value 1.07 | locus YBL061C, strain skt5, stronger effect = lower value 0.963 | locus YBR023C, strain chs3, stronger effect = lower value 0.923 | locus YBR171W, strain sec66, stronger effect = lower value 1.03 | locus YBR231C, strain swc5, stronger effect = lower value 0.94 | locus YCL011C, strain gbp2, stronger effect = lower value 0.94 | locus YCL016C, strain dcc1, stronger effect = lower value 0.951 | locus YCL061C, strain MRC1 (second series), stronger effect = lower value 0.991 | locus YCL069W, strain vba3, stronger effect = lower value 1.01 | locus YCR088W, strain abp1, stronger effect = lower value 1.01 | locus YDL005C, strain med2, stronger effect = lower value 1.05 | locus YDL040C, strain nat1, stronger effect = lower value 1.01 | locus YDL185W, strain tfp1, stronger effect = lower value 1.01 | locus YDR001C, strain nth1, stronger effect = lower value 1.02 | locus YDR150W, strain NUM1, stronger effect = lower value 0.972 | locus YDR159W, strain sac3, stronger effect = lower value 0.977 | locus YDR297W, strain sur2, stronger effect = lower value 0.962 | locus YDR334W, strain swr1, stronger effect = lower value 1.04 | locus YDR335W, strain msn5, stronger effect = lower value 0.967 | locus YDR363W, strain ESC2, stronger effect = lower value 0.894 | locus YDR392W, strain spt3, stronger effect = lower value 1.12 | locus YEL003W, strain gim4, stronger effect = lower value 0.971 | locus YEL037C, strain rad23, stronger effect = lower value 1.01 | locus YEL061C, strain CIN8 (second series), stronger effect = lower value 1.02 | locus YER002W, strain NOP16, stronger effect = lower value 1.01 | locus YER016W, strain bim1, stronger effect = lower value 0.992 | locus YER110C, stronger effect = lower value 0.916 | locus YER111C, strain swi4, stronger effect = lower value 1.01 | locus YER155C, strain BEM2 (second series), stronger effect = lower value 1.05 | locus YGL078C, strain dbp3, stronger effect = lower value 1.01 | locus YGL167C, strain pmr1, stronger effect = lower value 1.01 | locus YGL173C, strain kem1, stronger effect = lower value 0.966 | locus YGL227W, strain vid30, stronger effect = lower value 1.04 | locus YGL240W, strain doc1, stronger effect = lower value 0.955 | locus YGL253W, strain hxk2, stronger effect = lower value 0.948 | locus YHR013C, strain ard1, stronger effect = lower value 1.01 | locus YHR079C, strain IRE1, stronger effect = lower value 0.979 | locus YHR142W, strain chs7, stronger effect = lower value 0.962 | locus YIL125W, strain kgd1, stronger effect = lower value 1.01 | locus YJL092W, strain hpr5, stronger effect = lower value 0.994 | locus YJL115W, strain asf1, stronger effect = lower value 1.01 | locus YJL129C, strain trk1, stronger effect = lower value 1.07 | locus YJL154C, strain vps35, stronger effect = lower value 1.03 | locus YJL164C, strain tpk1, stronger effect = lower value 0.977 | locus YJL166W, strain qcr8, stronger effect = lower value 0.97 | locus YJL187C, strain SWE1, stronger effect = lower value 0.939 | locus YJR066W, strain TOR1, stronger effect = lower value 0.937
active: locus YAL013W, strain DEP1, stronger effect = lower value 0.161 and 0.864 | locus YAL026C, strain drs2, stronger effect = lower value 0.23 | locus YBR009C, strain hhf1, stronger effect = lower value 0.877 | locus YBR021W, strain FUR4, stronger effect = lower value 0.195 | locus YBR229C, strain ROT2, stronger effect = lower value 0.451 | locus YBR279W, strain paf1, stronger effect = lower value 0.924 | locus YCL029C, strain bik1, stronger effect = lower value 0.169 | locus YDL035C, strain GPR1, stronger effect = lower value 0.0738 | locus YDL074C, strain BRE1, stronger effect = lower value 0.0864 | locus YDL101C, strain DUN1, stronger effect = lower value 0.0947 | locus YDL134C, strain PPH21, stronger effect = lower value 0.0681 | locus YDL192W, strain arf1, stronger effect = lower value 0.0652 | locus YDR069C, strain doa4, stronger effect = lower value 0.891 | locus YDR101C, strain arx1, stronger effect = lower value 0.419 | locus YDR137W, strain rgp1, stronger effect = lower value 1.35 [resistant] | locus YDR162C, strain NBP2, stronger effect = lower value 0.0524 | locus YDR195W, strain ref2 1.37 [resistant] | locus YDR318W, strain mcm21, stronger effect = lower value 0.116 | locus YDR388W, stronger effect = lower value 0.0641 | locus YDR502C, strain sam2, stronger effect = lower value 0.123 | locus YEL061C, strain CIN8, stronger effect = lower value 0.196 | locus YER015W, strain faa2, stronger effect = lower value 0.842 | locus YER155C, strain BEM2, stronger effect = lower value 0.789 | locus YER167W, strain BCK2, stronger effect = lower value 0.118 | locus YFR010W, strain ubp6, stronger effect = lower value 0.781 | locus YGL086W, strain mad1, stronger effect = lower value 0.0828 | locus YGL248W, strain PDE1, stronger effect = lower value 0.0643 | locus YGR135W, strain pre9, stronger effect = lower value 0.189 | locus YGR229C, strain SMI1, stronger effect = lower value 0.06 | locus YGR252W, strain gcn5, stronger effect = lower value 0.161 | locus YHR027C, strain rpn1, stronger effect = lower value 0.844 | locus YHR079C, strain IRE1 (second series), stronger effect = lower value 0.374 | locus YHR094C, strain hxt1, stronger effect = lower value 0.304 | locus YHR129C, strain ARP1, stronger effect = lower value 0.0924 | locus YHR200W, strain rpn10, stronger effect = lower value 0.26 | locus YIL066C, strain RNR3, stronger effect = lower value 0.0646 | locus YIL073C, strain SPO22, stronger effect = lower value 0.0996 | locus YIR030C, strain dcg1, stronger effect = lower value 0.227 | locus YJL095W, strain BCK1 (second series), stronger effect = lower value 0.894 | locus YJL134W, strain LCB3, stronger effect = lower value 0.9 | locus YJL168C, strain set2, stronger effect = lower value 0.098 | locus YJL187C, strain SWE1 (second series), stronger effect = lower value 0.0709 | locus YJR043C, strain POL32, stronger effect = lower value 0.0862
0.194 (active) and 1.01 (inactive): locus YGR078C, strain PAC10, stronger effect = lower value
0.0681 (active) and 0.997 (inactive): locus YJL095W, strain BCK1, stronger effect = lower value
